Consider 17 sequences from the supplement of paper PMC6555819.

What all share (test): PBM binding z-score (relative to random genomic background probes); higher = stronger binding; sequences stand for … in GC…GCGATTGACAGCGTAGAATGAAGG
Experiment [1] relates to RARb homodimer (NR concentration 270 nM). In a few lines:
(§1)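 Ligand-free nuclear receptor dimers were applied to custom Agilent 4×180K protein-binding microarrays whose double-stranded probes carried direct-repeat seeds, single-nucleotide variants, half-site ablations and random human genomic background sequences in 34-nt variable regions. Incubation lasted 1 h. Binding z-scores were computed against the random background probes from regression-normalized fluorescence.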

Experiment [2] concerns RARg:RXRa (NR concentration 270 nM, RXRa partner concentration 90 nM). Put shortly:
as §1

Experiment [3] relates to RARg homodimer (NR concentration 270 nM). Put shortly:
as §1

Experiment [4] concerns RXRa DBDmut IVT, anti-RXR (DBD mutation: RXRa K156A/R161A, NR concentration 90 nM). Put shortly:
as §1

Experiment [5] relates to RXRa homodimer (NR concentration 180 nM). In a few lines:
as §1

In experiment [6] the test system is THRa:RXRa (NR concentration 90 nM, RXRa partner concentration 90 nM). In a few lines: as §1
Experiment [7] deals with THRa homodimer (NR concentration 90 nM). In a few lines: as §1
Experiment [8] concerns VDR homodimer (NR concentration 270 nM). Put shortly: as §1

Regarding CGAACTAGGTCAAAGTACAGTGAAAGGCGACGTA, the PBM binding z-score was determined as 2.8 in experiment [1]; 4.13 in experiment [2]; 4.62 in experiment [3]; 2 in experiment [4]; 3.1 in experiment [5]; 2.57 in experiment [6]. Further, the PBM binding z-score in experiment [7] came out at 0.294; in experiment [8] it was 0.766.
Consider CCTAGCAGGCCAGGGTCACCCAAGCATTTCGCTT, for which the PBM binding z-score in experiment [1] is 3.34; in experiment [2] it was 3.95; in experiment [3], 2.98; in experiment [4], -0.0851; in experiment [5] it was 4.34; in experiment [6], 3.44. The PBM binding z-score in experiment [7] amounted to 1.71; in experiment [8], 1.35.
For CAAACTAGGTCACCAGGACAGTGAAGAGGTTGGA, the PBM binding z-score in experiment [1] was 3.44; in experiment [2], 4.56; in experiment [3], 5.51; in experiment [4] it was 1.54; in experiment [5], 3.75; in experiment [6], 3.77. In addition, the results for the PBM binding z-score in experiment [7] and in experiment [8] were 2 and 1.03, respectively.
Regarding TCGAGTAGGGTACGGGGGCATTCAGGGATGAAGA, the PBM binding z-score in experiment [1] worked out at 1.81; in experiment [2], 2.33; in experiment [3] it was 1.97; in experiment [4], 2.6; in experiment [5] it was 1.67; in experiment [6] it was 4.02. Also, the results for the PBM binding z-score in experiment [7] and in experiment [8] were 1.48 and 3.8, respectively.
Turning to CCTACTGGGCCATTAAGAGGTCATTGATCATATG, the PBM binding z-score was 3.96 in experiment [1]; 3.93 in experiment [2]; 2.81 in experiment [3]; 1.02 in experiment [4]; 3.74 in experiment [5]; 3.23 in experiment [6]. For the same sequence, the PBM binding z-score in experiment [7] is 1.49; in experiment [8] it was 2.79.
On to TTATCAAGGTGAAAGGTCGTTGATGCACGCCTTG, for which the PBM binding z-score in experiment [1] came out at 2.42; in experiment [2], 4.25; in experiment [3], 2.44; in experiment [4], 0.854; in experiment [5] it was 5.89; in experiment [6] it was 3.44. Moreover, the figures for the PBM binding z-score in experiment [7] and in experiment [8] were 1.19 and 1.54, respectively.
For the sequence CGTACTAGGTCACCAGGACAGTGAAGAGGTTGGA, the PBM binding z-score in experiment [1] stood at 3.24; in experiment [2], 4.42; in experiment [3], 5.34; in experiment [4], 1.55; in experiment [5], 3.04; in experiment [6], 3.22. Further, the PBM binding z-score was 1.88 in experiment [7] and 0.631 in experiment [8].
ATATGTAGGTCATCGGGTCATTCAGTTTGCGCAT: the PBM binding z-score in experiment [1] was determined as 4.63; in experiment [2], 6.21; in experiment [3], 5.6; in experiment [4], 2.92; in experiment [5], 6.72; in experiment [6], 4.16. Moreover, the PBM binding z-score in experiment [7] worked out at 3; in experiment [8], 5.1.
For the sequence CCTACTGGGCCATTCAGAGGTCACTGATCATATG, the PBM binding z-score in experiment [1] came out at 4.51; in experiment [2], 4.5; in experiment [3], 3.57; in experiment [4] it was 0.354; in experiment [5], 3.71; in experiment [6], 3.48. Moreover, the PBM binding z-score in experiment [7] stood at 1.72; in experiment [8] it was 1.85.
For AGAATGAGGTTAACAAAGATCAGGGAAACGCTTG, the PBM binding z-score in experiment [1] turned out to be 0.892; in experiment [2], 2.1; in experiment [3], 1.73; in experiment [4], 1.27; in experiment [5] it was 2.69; in experiment [6] it was 2.57. Moreover, the PBM binding z-score worked out at 0.682 in experiment [7] and 0.0806 in experiment [8].
In the case of ATATGTAGGTAAGGGTCATTCAGAAAGTAGGGAA, the PBM binding z-score in experiment [1] came out at 3.55; in experiment [2], 4.21; in experiment [3] it was 3.2; in experiment [4] it was 2.15; in experiment [5] it was 4.88; in experiment [6], 3.01. Further, the PBM binding z-score is 1.15 in experiment [7] and 3.13 in experiment [8].
As for CGTCAAAGTTAAAGGTAACGTAACAGAAAGCAGC, the PBM binding z-score was found to be 0.442 in experiment [1]; 0.799 in experiment [2]; 0.833 in experiment [3]; 0.0376 in experiment [4]; 0.816 in experiment [5]; 0.694 in experiment [6]. For the same sequence, the values for the PBM binding z-score in experiment [7] and in experiment [8] were -0.0792 and -0.165, respectively.
As for TCGAGTAGGTTACGGGGGCATACAGGGATGAAGA, the PBM binding z-score amounted to 2.05 in experiment [1]; 3.68 in experiment [2]; 2.84 in experiment [3]; 1.44 in experiment [4]; 3.07 in experiment [5]; 3.53 in experiment [6]. The figures for the PBM binding z-score in experiment [7] and in experiment [8] were 1.18 and 2.83, respectively.
In the case of CTATGTAGGTTAAGGGGTTCATTCAGTTTGAAAG, the PBM binding z-score in experiment [1] was determined as 1.75; in experiment [2], 1.88; in experiment [3], 1.04; in experiment [4], 2.79; in experiment [5], 2.55; in experiment [6], 1.92. Further, the PBM binding z-score in experiment [7] was determined as 0.473; in experiment [8], 7.01.
As to CGAACTAGGTCACCATGACAGTGAAGAGGTTGGA, the PBM binding z-score is 3.31 in experiment [1]; 4.27 in experiment [2]; 5.26 in experiment [3]; 1.18 in experiment [4]; 3.17 in experiment [5]; 2.99 in experiment [6]. The PBM binding z-score worked out at 1.41 in experiment [7] and 0.264 in experiment [8].
Take CGAACTAGGTCAAAGGACAATGAAAGGCGACGTA: the PBM binding z-score in experiment [1] was 3.04; in experiment [2], 4.01; in experiment [3], 4.77; in experiment [4], 1.13; in experiment [5], 3.35; in experiment [6] it was 2.67. For the same sequence, the figures for the PBM binding z-score in experiment [7] and in experiment [8] were 0.783 and 0.585, respectively.
As for AGTCAAAGTTCACGACGAGGTAACGTAAAGCACG, the PBM binding z-score was found to be 4.35 in experiment [1]; 6.88 in experiment [2]; 6.88 in experiment [3]; 4.21 in experiment [4]; 5.95 in experiment [5]; 4.41 in experiment [6]. Also, the PBM binding z-score amounted to 1.36 in experiment [7] and 3.96 in experiment [8].
